Among the data in PubChem BioAssay (EPA / NIEHS) are outcome and AC50 values, retold here.

What all share (conditions): mRNA level, 48 h; actives raise or lower the signal
Read-out in assay [1]: Bcl-2 (BID) gene, BID (gene 637)
As to the kind of experiment: LTEA_HepaRG_BID: Life Technologies and Expression Analysis (LTEA) Assay for Bcl-2 (BID) gene using HepaRG (AID 2283476). The method, boiled down:
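Duplicate 48 h treatments of HepaRG cells in serum-free induction medium spanned 100 uM downward in half-log steps, 0.5% DMSO. Transcript change quantified by qRT-PCR against three housekeeping genes, fitted up or down versus DMSO.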

Read-out in another assay: Caspase-3 (Homo sapiens) (UniProt P42574)
As to the kind of experiment: LTEA_HepaRG_CASP3: Life Technologies and Expression Analysis (LTEA) Assay for cysteine-aspartic acid protease (CASP3) using HepaRG (AID 2283477). Put shortly: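 Read-out is CASP3 mRNA level by TaqMan qRT-PCR in human HepaRG cells after 48 h chemical exposure. Eight half-log concentrations topping at 100 uM were tested in 0.5% DMSO; gain or loss was fitted relative to DMSO.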

Read-out in assay [2]: Cytochrome P450 (CYP24A1), CYP24A1 (gene 1591)
Put plainly: LTEA_HepaRG_CYP24A1: Life Technologies and Expression Analysis (LTEA) Assay for Cytochrome P450 (CYP24A1) using HepaRG (AID 2283478). The method, boiled down:
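HepaRG, 48 h chemical exposure, 8-pt half-log CRC from 100 uM, 0.5% DMSO vehicle, duplicates. Endpoint: CYP24A1 mRNA by Fluidigm TaqMan qRT-PCR, normalized ACTB/GAPDH/POLR2A; gain/loss fit vs DMSO.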

Read-out in assay [3]: Cytochrome P450 (CYP1A2), CYP1A2 (gene 1544)
Put plainly: LTEA_HepaRG_CYP1A2: Life Technologies and Expression Analysis (LTEA) Assay for Cytochrome P450 (CYP1A2) using HepaRG (AID 2283479). Put shortly: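 CYP1A2 transcript induction or loss, quantified by Fluidigm qRT-PCR against three housekeeping genes, was fitted bidirectionally against 0.5% DMSO controls. Human HepaRG cells received eight half-log concentrations from 100 uM over 48 h.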

Read-out in assay [4]: cysteine-aspartic acid protease (CASP8), CASP8 (gene 841)
Put plainly: LTEA_HepaRG_CASP8: Life Technologies and Expression Analysis (LTEA) Assay for cysteine-aspartic acid protease (CASP8) using HepaRG (AID 2283480). The method, boiled down:
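Concentration-response in duplicate up to 100 uM (half-log steps, 0.5% DMSO) on differentiated HepaRG cultures for 48 h. Expression change of CASP8 mRNA is determined by TaqMan qRT-PCR with housekeeping-gene normalization.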

Read-out in assay [5]: Cytochrome P450 (CYP2B6), CYP2B6 (gene 1555)
As to the kind of experiment: LTEA_HepaRG_CYP2B6: Life Technologies and Expression Analysis (LTEA) Assay for Cytochrome P450 (CYP2B6) using HepaRG (AID 2283481). Put shortly: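 HepaRG cells plated 48 h, switched to serum-free induction medium, then dosed 48 h (8 points, half-log from 100 uM, 0.5% DMSO). RNA isolated; CYP2B6 expression measured by qRT-PCR; gain or loss fitted relative to DMSO.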

Read-out in assay [6]: Cytochrome P450 2C19 (Homo sapiens) (UniProt P33261)
As to the kind of experiment: LTEA_HepaRG_CYP2C19: Life Technologies and Expression Analysis (LTEA) Assay for CYP2C19 using HepaRG (AID 2283482). The method, boiled down:
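Transcript levels of CYP2C19 were quantified by qRT-PCR after HepaRG cells were treated for 48 hours with test chemicals up to 100 uM (eight half-log concentrations, 0.5% DMSO vehicle). Gain or loss of signal was fitted relative to DMSO.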

Read-out in another assay: CYP2C8 (gene 1558)
As to the kind of experiment: LTEA_HepaRG_CYP2C8: Life Technologies and Expression Analysis (LTEA) Assay for CYP2C8 using HepaRG (AID 2283483). Put shortly: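 This is a transcriptional endpoint in HepaRG cultures: 48 h exposure, highest concentration 100 uM. CYP2C8 mRNA is quantified by TaqMan qRT-PCR.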

Read-out in another assay: CYP2C9 (gene 1559)
As to the kind of experiment: LTEA_HepaRG_CYP2C9: Life Technologies and Expression Analysis (LTEA) Assay for CYP2C9 using HepaRG (AID 2283484). The method, boiled down:
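Eight-point concentration-response (highest 100 uM, half-log dilutions) in HepaRG cells for 48 h; CYP2C9 expression by qRT-PCR normalized to ACTB, GAPDH, POLR2A. Bidirectional fit, DMSO baseline.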

Read-out in a further assay: CYP2E1 (gene 1571)
As to the kind of experiment: LTEA_HepaRG_CYP2E1: Life Technologies and Expression Analysis (LTEA) Assay for CYP2E1 using HepaRG (AID 2283485). The method, boiled down:
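CYP2E1 transcript measured by Fluidigm qRT-PCR against three housekeeping genes in human HepaRG cells treated 48 h (top 100 uM, half-log steps, 0.5% DMSO vehicle). Gain or loss fitted relative to DMSO baseline.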

Read-out in the next assay: CYP4A11 (gene 1579)
Put plainly: LTEA_HepaRG_CYP4A11: Life Technologies and Expression Analysis (LTEA) Assay for CYP4A11 using HepaRG (AID 2283486). The method, boiled down:
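HepaRG, 48 h chem exposure, 8 conc (100 uM top, half-log), 0.5% DMSO vehicle; qRT-PCR readout, housekeeping-gene normalized; bidirectional curve fit vs DMSO baseline.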

Read-out in assay [7]: Cytochrome P450 3A4 (Homo sapiens) (UniProt P08684)
As to the kind of experiment: LTEA_HepaRG_CYP3A4: Life Technologies and Expression Analysis (LTEA) Assay for CYP3A4 using HepaRG (AID 2283487). Put shortly:
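In a human hepatic line (HepaRG), duplicate wells were treated 48 h with up to 100 uM chemical in half-log dilutions. Endpoint: CYP3A4 mRNA induction or loss relative to 0.5% DMSO vehicle, by qRT-PCR.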

Read-out in assay [8]: DNA damage-inducible transcript 3 (DDIT3), DDIT3 (gene 1649)
Put plainly: LTEA_HepaRG_DDIT3: Life Technologies and Expression Analysis (LTEA) Assay for DNA damage-inducible transcript 3 (DDIT3) using HepaRG (AID 2283488). Put shortly: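 DDIT3 transcript was quantified by qRT-PCR with ACTB/GAPDH/POLR2A normalization after 48 h chemical treatment of differentiated HepaRG cells in 0.5% DMSO. Dosing was eight-point, half-log, top 100 uM, duplicate wells. Curves fitted bidirectionally versus DMSO.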

Read-out in assay [9]: Pro-epidermal growth factor (Homo sapiens) (UniProt P01133)
Put plainly: LTEA_HepaRG_EGF: Life Technologies and Expression Analysis (LTEA) Assay for Epidermal growth factor (EGF) using HepaRG (AID 2283489). Put shortly: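 HepaRG, 48 h dosing, 100 uM top, half-log x8, 0.5% DMSO. Readout: TaqMan qRT-PCR (Fluidigm array), housekeeping-normalized. Gain or loss of signal fit vs DMSO.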

Read-out in assay [10]: Early growth response protein 1 (EGR1) transcription factor, EGR1 (gene 1958)
As to the kind of experiment: LTEA_HepaRG_EGR1: Life Technologies and Expression Analysis (LTEA) Assay for Early growth response protein 1 (EGR1) transcription factor using HepaRG (AID 2283490). The method, boiled down:
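EGR1 expression change in human HepaRG after 48 h chemical exposure, assessed by housekeeping-normalized qRT-PCR; concentration-response up to 100 uM, fitted in both directions against DMSO controls.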

Read-out in assay [11]: Ezrin (EZR), EZR (gene 7430)
Put plainly: LTEA_HepaRG_EZR: Life Technologies and Expression Analysis (LTEA) Assay for Ezrin (EZR) using HepaRG (AID 2283491). The method, boiled down: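 Gain or loss of EZR mRNA is scored relative to 0.5% DMSO in human HepaRG cultures treated 48 h with test chemicals in duplicate, eight half-log concentrations from 100 uM.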

Read-out in assay [12]: Cytochrome P450 3A7 (Homo sapiens) (UniProt P24462)
Put plainly: LTEA_HepaRG_CYP3A7: Life Technologies and Expression Analysis (LTEA) Assay for CYP3A7 using HepaRG (AID 2283492). Put shortly: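 Human HepaRG liver cells, 48 h post-plating, switched to serum-free induction medium and exposed in duplicate for 48 h. Dosing: 100 uM top, half-log dilutions, 8 points, 0.5% DMSO vehicle. Read-out: CYP3A7 mRNA, gain or loss fitted against DMSO baseline.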

Read-out in the next assay: CYP3A5 (gene 1577)
As to the kind of experiment: LTEA_HepaRG_CYP3A5: Life Technologies and Expression Analysis (LTEA) Assay for CYP3A5 using HepaRG (AID 2283493). The method, boiled down: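 mRNA levels were quantified by qRT-PCR on Fluidigm arrays and normalized to three housekeeping genes. Differentiated HepaRG cells received 48 h exposure (top 100 uM, half-log steps, 0.5% DMSO vehicle, duplicate); bidirectional fitting versus DMSO.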

Read-out in assay [13]: Fatty Acid-Binding Protein 1 (FABP1), FABP1 (gene 2168)
Put plainly: LTEA_HepaRG_FABP1: Life Technologies and Expression Analysis (LTEA) Assay for Fatty Acid-Binding Protein 1 (FABP1) using HepaRG (AID 2283494). Put shortly: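 Values reflect bidirectional concentration-response fitting of FABP1 mRNA change against 0.5% DMSO controls. Human HepaRG cultures received eight half-log doses (top 100 uM) for 48 h; expression quantified by TaqMan qRT-PCR with housekeeping-gene normalization.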

Read-out in assay [14]: Cytochrome P450 4A22 (Homo sapiens) (UniProt Q5TCH4)
As to the kind of experiment: LTEA_HepaRG_CYP4A22: Life Technologies and Expression Analysis (LTEA) Assay for Cytochrome P450 4A22 (CYP4A22) using HepaRG (AID 2283495). Put shortly:
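Readout is CYP4A22 transcript induction or loss, quantified by qRT-PCR and normalized to ACTB, GAPDH and POLR2A. Human HepaRG cells receive test chemicals for 48 h at eight half-log concentrations from 100 uM in 0.5% DMSO.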

Calls of active or inactive are those of the source. How the source made its calls: active means hit-call score of the fitted dose curve at least 0.9, where 1 is the maximum; inactive means score below 0.9.

Caspase-3 (Homo sapiens), sequence (P42574 whole entry, looked up): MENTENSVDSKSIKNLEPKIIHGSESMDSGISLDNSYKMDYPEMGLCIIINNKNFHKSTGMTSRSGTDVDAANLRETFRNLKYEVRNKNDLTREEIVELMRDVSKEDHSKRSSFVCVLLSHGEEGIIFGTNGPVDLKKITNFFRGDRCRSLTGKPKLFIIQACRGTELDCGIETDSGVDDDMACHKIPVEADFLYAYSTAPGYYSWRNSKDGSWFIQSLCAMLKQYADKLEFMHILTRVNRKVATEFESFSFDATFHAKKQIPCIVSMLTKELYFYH
Cytochrome P450 2C19 (Homo sapiens), sequence (P33261 whole entry, looked up): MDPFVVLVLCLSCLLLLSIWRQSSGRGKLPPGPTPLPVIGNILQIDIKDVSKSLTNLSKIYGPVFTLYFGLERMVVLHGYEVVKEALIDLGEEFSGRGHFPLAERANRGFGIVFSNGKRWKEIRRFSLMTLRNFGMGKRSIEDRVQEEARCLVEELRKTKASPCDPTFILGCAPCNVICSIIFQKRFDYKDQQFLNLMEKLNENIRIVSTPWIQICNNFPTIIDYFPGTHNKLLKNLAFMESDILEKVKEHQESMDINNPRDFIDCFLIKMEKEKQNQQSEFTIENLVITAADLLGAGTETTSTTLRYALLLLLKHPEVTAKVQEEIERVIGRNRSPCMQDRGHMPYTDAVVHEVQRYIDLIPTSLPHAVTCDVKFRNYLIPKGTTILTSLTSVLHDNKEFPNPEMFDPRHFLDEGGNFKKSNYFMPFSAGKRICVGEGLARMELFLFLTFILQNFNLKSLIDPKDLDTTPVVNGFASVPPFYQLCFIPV
Cytochrome P450 3A4 (Homo sapiens), sequence (P08684 whole entry, looked up): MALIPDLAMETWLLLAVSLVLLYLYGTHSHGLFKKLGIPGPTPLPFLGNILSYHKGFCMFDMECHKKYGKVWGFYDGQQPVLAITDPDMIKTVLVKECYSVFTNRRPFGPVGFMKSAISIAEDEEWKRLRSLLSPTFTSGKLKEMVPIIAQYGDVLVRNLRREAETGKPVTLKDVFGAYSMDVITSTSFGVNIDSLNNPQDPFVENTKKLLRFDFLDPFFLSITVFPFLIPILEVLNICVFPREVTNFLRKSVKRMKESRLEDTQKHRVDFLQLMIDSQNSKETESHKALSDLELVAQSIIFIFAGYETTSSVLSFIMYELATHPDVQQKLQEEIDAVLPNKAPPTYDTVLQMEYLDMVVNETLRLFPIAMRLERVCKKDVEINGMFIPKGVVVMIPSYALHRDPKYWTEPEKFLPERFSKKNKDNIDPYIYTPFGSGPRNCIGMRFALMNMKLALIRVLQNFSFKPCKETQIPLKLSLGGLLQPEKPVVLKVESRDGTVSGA
Cytochrome P450 3A7 (Homo sapiens), sequence (P24462 whole entry, looked up): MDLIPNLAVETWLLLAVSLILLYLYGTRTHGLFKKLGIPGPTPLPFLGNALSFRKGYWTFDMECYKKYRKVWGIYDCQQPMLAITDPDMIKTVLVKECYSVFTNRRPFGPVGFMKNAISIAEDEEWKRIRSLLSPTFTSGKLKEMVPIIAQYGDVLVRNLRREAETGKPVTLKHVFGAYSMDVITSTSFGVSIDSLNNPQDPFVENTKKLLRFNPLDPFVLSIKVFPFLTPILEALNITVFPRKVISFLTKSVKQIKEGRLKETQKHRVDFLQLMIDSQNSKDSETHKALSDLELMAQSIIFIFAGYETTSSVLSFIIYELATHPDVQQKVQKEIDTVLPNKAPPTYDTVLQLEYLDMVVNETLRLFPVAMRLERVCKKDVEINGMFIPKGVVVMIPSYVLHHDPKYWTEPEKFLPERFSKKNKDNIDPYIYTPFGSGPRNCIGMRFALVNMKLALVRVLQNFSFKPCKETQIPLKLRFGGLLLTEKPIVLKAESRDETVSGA

What is called AC50 is the concentration giving half of the maximal activity seen. `CC(=O)c1ccc2c(c1)[C@H](NC(=O)c1ccc(F)cc1)[C@@H](O)C(C)(C)O2`: the call (in assay [1]; with Caspase-3 (Homo sapiens); in assay [2]; in [3]; in [4]; in the assay with CYP2C8 (gene 1558)) was inactive. Besides, the result (with CYP2C9 (gene 1559); with CYP2E1 (gene 1571); with CYP4A11 (gene 1579); in assay [8]; in assay [9]; in [10]) was inactive. Further, the result (in assay [11]; with CYP3A5 (gene 1577); in assay [13]; in [14]) was inactive. For the same compound, the AC50 in [5] was 68.4 µM (active); in assay [6], 16.3 µM (active); in assay [7], 18 µM (active); in assay [12], 34.2 µM (active).

Consider `CCOC(=O)COc1ccc2c(c1)CC(NCC(O)c1cccc(Cl)c1)CC2` (stereo not given), for which the call (in assay [1]; with Caspase-3 (Homo sapiens); in assay [2]; in assay [3]; in assay [4]; in [6]) was inactive. Moreover, the call (in the assay with CYP2C8 (gene 1558); with CYP2C9 (gene 1559); in the assay with CYP2E1 (gene 1571); in the assay with CYP4A11 (gene 1579); in [7]; in assay [8]) was inactive. Moreover, the compound was classed as inactive (in [9]; in assay [10]; in assay [11]; in [12]; with CYP3A5 (gene 1577); in [14]). For the same compound, the AC50 in assay [5] is 0.947 µM (active); in assay [13], 45.8 µM (active).

With `CC(C)CCCCCCCOC(=O)CCCCC(=O)OCCCCCCCC(C)C`, the compound was called inactive (in assay [1]; with Caspase-3 (Homo sapiens); in [2]; in assay [3]; in assay [4]; in [5]). Also, the result (in assay [6]; in the assay with CYP2C8 (gene 1558); in the assay with CYP2C9 (gene 1559); in the assay with CYP2E1 (gene 1571); in the assay with CYP4A11 (gene 1579); in assay [7]) was inactive. Also, the outcome (in [8]; in [9]; in assay [10]; in [11]; in [12]; with CYP3A5 (gene 1577)) was inactive. Further, the call in assay [13] and in [14] was inactive.
